Test [1] in a line: qHTS assay to identify aromatase inhibitors - cell viability counter screen (AID 743084).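 Note: cells stimulated with testosterone during compound exposure; nearly all actives have a fitted effect of over 55% in size.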 Note: potency is the fitted concentration of half-maximal effect. A general note: Quantitative high-throughput screening tests each substance at several concentrations.
A short description of test [2]: qHTS assay to identify small molecule that activate the aryl hydrocarbon receptor (AhR) signaling pathway - cell viability counter screen (AID 743086).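 Note: HepG2 liver cells carrying the AhR DRE luciferase reporter; series mostly up to about 70 µM; nearly all actives have a fitted effect of over 45% in size.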 A digest of the protocol: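 HepG2-AhR-luc (HG2L7.5c1) cells, 4000/well, were preincubated 5 h at 37C, exposed to compound in qHTS format for 24 hr at 37C, then given CellTiter-Fluor for 30 min; viability was read as fluorescence in the reporter wells.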

The target of test [3] is Peroxisome proliferator-activated receptor gamma (Homo sapiens) (UniProt P37231). The experiment in a line: qHTS assay to identify small molecule agonists of the peroxisome proliferator-activated receptor gamma (PPARg) signaling pathway (AID 743094; active = well fitted activation curve with a large enough effect in the signal ratio in the repeat runs, not every such curve was filed as active; the % refers to the signal ratio; note: potency is the fitted concentration of half-maximal effect). The procedure, abridged: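 Stably transfected HEK293H cells (GeneBLAzer PPARg UAS-bla) were incubated with test substances for 17 h at 37C after a 5 h pre-incubation; beta-lactamase activity was then detected by FRET substrate fluorescence.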
Peroxisome proliferator-activated receptor gamma (Homo sapiens), sequence (P37231 whole entry, looked up): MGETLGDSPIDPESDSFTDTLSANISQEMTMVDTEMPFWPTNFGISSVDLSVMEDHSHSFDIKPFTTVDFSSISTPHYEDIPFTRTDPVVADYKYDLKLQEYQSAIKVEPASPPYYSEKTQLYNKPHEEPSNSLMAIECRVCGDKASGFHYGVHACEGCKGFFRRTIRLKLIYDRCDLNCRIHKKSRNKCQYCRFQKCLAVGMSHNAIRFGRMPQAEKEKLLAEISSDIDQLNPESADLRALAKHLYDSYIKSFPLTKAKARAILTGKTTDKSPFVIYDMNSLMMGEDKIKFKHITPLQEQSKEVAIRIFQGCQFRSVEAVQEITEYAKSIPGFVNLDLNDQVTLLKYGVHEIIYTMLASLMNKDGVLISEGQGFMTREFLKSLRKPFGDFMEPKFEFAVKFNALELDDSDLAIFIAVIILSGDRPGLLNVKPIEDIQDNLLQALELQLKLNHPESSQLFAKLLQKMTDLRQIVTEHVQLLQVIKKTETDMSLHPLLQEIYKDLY

Test [4] shares this target. The experiment in a line: qHTS assay to identify small molecule antagonists of the peroxisome proliferator-activated receptor gamma (PPARg) signaling pathway (AID 743191; calls by dose curve; note: series mostly up to about 63 µM; nearly all actives have a fitted effect of over 30% in size). The procedure, abridged: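 GeneBLAzer PPARg UAS-bla HEK293H cells carrying a UAS-driven beta-lactamase reporter were plated at 3000 cells/well, preincubated 5 h at 37C, then given compound for 17 h at 37C; LiveBLAzer B/G FRET substrate was read after 1 h at room temperature.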

Test [5] is described as follows: qHTS assay to identify small molecule antagonists of the peroxisome proliferator-activated receptor gamma (PPARg) signaling pathway - cell viability counter screen (AID 743194). Note: nearly all actives have a fitted effect of over 55% in size. The procedure, abridged:
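PPARg-UAS-bla HEK293H cells were plated, rested 5 h at 37 C, then treated with compounds plus rosiglitazone (50 nM final) for 17 h at 37 C; viability was then read by CellTiter-Glo luminescence after 30 min at room temperature.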

The nature of test [6]: qHTS assay for small molecule agonists of the antioxidant response element (ARE) signaling pathway - cell viability counter screen (AID 743203; calls by dose curve; note: nearly all actives have a fitted effect of over 55% in size; note: potency is the fitted concentration of half-maximal effect). The procedure, abridged: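 Cells (ARE-bla HepG2, 2,000/well) receive DMSO-dissolved compounds after a 5 hrs rest. Plates incubate 16 hrs at 37C/5% CO2. CellTiter-Glo luminescence is then recorded after 30 min at room temperature.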

A short description of test [7]: qHTS assay for small molecule activators of the heat shock response signaling pathway - cell viability counter screen (AID 743209). Note: nearly all actives have a fitted effect of over 50% in size. A digest of the protocol: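 Quantitative HTS format, Tox21 10K library. HeLa cells carrying an HSE-driven beta-lactamase reporter were treated 5 h at 37 C, then assessed for viability by CellTiter-Glo luminescence.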
A short description of test [8]: qHTS assay for small molecule activators of the heat shock response signaling pathway (AID 743210; active = well fitted activation curve with a large enough effect in the signal ratio in the repeat runs, with a control signal flat, not every such curve was filed as active; the % refers to the signal ratio; note: series mostly up to about 63 µM). The procedure, abridged:
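Reporter gene assay: HeLa cells stably bearing an HSE-bla construct, compound treatment 5 h at 37 C, LiveBLAzer substrate 2.5 h at RT, fluorescence intensity.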

A short description of test [9]: qHTS assay to identify small molecule agonists of the peroxisome proliferator-activated receptor delta (PPARd) signaling pathway - cell viability counter screen (AID 743211). Note: nearly all actives have a fitted effect of over 55% in size. Note: potency is the fitted concentration of half-maximal effect. A digest of the protocol:
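Following 5 h plating at 37 C and 5% CO2, PPARd UAS-bla HEK293H cells took up test compounds for 17 h. Viability was quantified by luminescence 30 min after CellTiter-Glo addition at room temperature.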

Test [10] has as its target Peroxisome proliferator-activated receptor delta (Homo sapiens) (UniProt Q03181). The experiment in a line: qHTS assay to identify small molecule agonists of the peroxisome proliferator-activated receptor delta (PPARd) signaling pathway (AID 743212; calls by dose curve). A digest of the protocol: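 A PPARd-bla HEK293H line with beta-lactamase under an Upstream Activator Sequence is treated with compounds at 37 C. Substrate loading for 2 h at room temperature precedes the fluorescence measurement.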

The nature of test [11]: qHTS assay to identify small molecule antagonists of the peroxisome proliferator-activated receptor delta (PPARd) signaling pathway - cell viability counter screen (AID 743213). Note: nearly all actives have a fitted effect of over 50% in size. Note: potency is the fitted concentration of half-maximal effect. The procedure, abridged:
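PPARd-bla HEK293H cells (3000/well) got compound plus 300 nM L165041 agonist for 17 h at 37 C. Viability in the same wells came from CellTiter-Glo luminescence after 30 min at room temperature.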

For test [12], the target named is Peroxisome proliferator-activated receptor delta (Homo sapiens) (UniProt Q03181). In words: qHTS assay to identify small molecule antagonists of the peroxisome proliferator-activated receptor delta (PPARd) signaling pathway (AID 743215; active = well fitted inhibition curve with a large enough effect in the signal ratio in the repeat runs, not every such curve was filed as active; the % refers to the signal ratio;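 note: cells stimulated with agonist L165041 at 300 nM final during compound exposure; series mostly up to about 62 µM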). A digest of the protocol:
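Antagonist-mode beta-lactamase reporter screen: HEK293H cells with UAS-bla under PPARd control, stimulated by 300 nM L165041 (final) alongside test compound for 17 h at 37 C, then FRET fluorescence after 2 h substrate incubation.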

The nature of test [13]: qHTS assay to identify small molecule agonists of the farnesoid-X-receptor (FXR) signaling pathway - cell viability counter screen (AID 743218). Note: nearly all actives have a fitted effect of over 45% in size. The procedure, abridged:
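In GeneBLAzer FXR-UAS-bla HEK 293T cells, compounds act for 16 h at 37 C. Cell viability is then scored in the reporter wells by CellTiter-Glo, 30 min at RT, luminescence.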

The nature of test [14]: qHTS assay to identify small molecule antagonists of the farnesoid-X-receptor (FXR) signaling pathway - cell viability counter screen (AID 743221; active = well fitted cell-killing curve with a large enough effect in the repeat runs, not every such curve was filed as active; note: nearly all actives have a fitted effect of over 50% in size). The procedure, abridged:
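Compound effects on cell number were measured as CellTiter-Glo luminescence in HEK 293T cells expressing FXR-UAS-bla, after 16 h at 37 C with 50 uM CDCA (final).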

Test [15] deals with Vitamin D3 receptor (Homo sapiens) (UniProt P11473). In words: qHTS assay to identify small molecule agonists of the vitamin D receptor (VDR) signaling pathway (AID 743222; calls by dose curve). The procedure, abridged: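 Agonist activity measured in VDR-bla reporter cells. Exposure 16 h, 37C, 5% CO2; detection by B/G FRET substrate, 2 h RT.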
Vitamin D3 receptor (Homo sapiens), sequence (P11473 whole entry, looked up): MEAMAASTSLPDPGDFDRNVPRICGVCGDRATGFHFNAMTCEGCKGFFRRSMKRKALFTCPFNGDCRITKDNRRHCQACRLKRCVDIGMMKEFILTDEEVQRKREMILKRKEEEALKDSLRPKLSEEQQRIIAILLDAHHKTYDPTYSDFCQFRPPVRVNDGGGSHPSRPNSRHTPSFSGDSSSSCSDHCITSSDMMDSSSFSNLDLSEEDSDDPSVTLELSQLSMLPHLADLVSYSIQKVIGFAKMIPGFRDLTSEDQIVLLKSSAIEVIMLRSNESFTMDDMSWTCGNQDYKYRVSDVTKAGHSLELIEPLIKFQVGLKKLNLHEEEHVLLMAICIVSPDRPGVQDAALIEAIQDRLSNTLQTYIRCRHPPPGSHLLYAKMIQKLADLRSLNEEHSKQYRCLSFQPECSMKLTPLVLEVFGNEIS
For test [16] the target is unchanged. In words: qHTS assay to identify small molecule antagonists of the vitamin D receptor (VDR) signaling pathway (AID 743223; active = well fitted inhibition curve with a large enough effect in the signal ratio in the repeat runs, not every such curve was filed as active; the % refers to the signal ratio). A digest of the protocol: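 Beta-lactamase activity in VDR-bla cells is measured by FRET substrate fluorescence (2 h, room temperature) after cells spend 16 h at 37C with test compound and 3 nM final 1alpha,25-dihydroxyvitamin D3.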
For test [17], the target named is Aryl hydrocarbon receptor (Homo sapiens) (UniProt P35869). In words: qHTS assay to identify small molecule that activate the aryl hydrocarbon receptor (AhR) signaling pathway (AID 743085).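 For activation: HG2L7.5c1 human HepG2 liver cells with stably integrated DRE-driven firefly reporter; series mostly up to about 70 µM.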 Note: nearly all actives have a fitted effect of over 15% in size. Note: potency is the fitted concentration of half-maximal effect. The procedure, abridged:
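Measured in HG2L7.5c1 cells: CellTiter-Fluor signal (30 min incubation, 37C) for viability, then luciferase luminescence (30 min, room temperature). Compound contact time was 24 h at 37C, following a 5 h pre-incubation.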

A short description of test [18]: qHTS assay for small molecule agonists of the antioxidant response element (ARE) signaling pathway (AID 743202; active = well fitted activation curve with a large enough effect in the signal ratio in the repeat runs, not every such curve was filed as active; the % refers to the signal ratio; note: potency is the fitted concentration of half-maximal effect). A digest of the protocol: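 Compounds delivered in DMSO to ARE-bla HepG2 cells (2,000 cells/well, pre-incubated 5 h) and left 16 h at 37 C. LiveBLAzer B/G FRET substrate then added for 2 h at RT before fluorescence reading.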
The target of test [19] is Bile acid receptor (Homo sapiens) (UniProt Q96RI1). The experiment in a line: qHTS assay to identify small molecule agonists of the farnesoid-X-receptor (FXR) signaling pathway (AID 743220; active = well fitted activation curve with a large enough effect in the signal ratio in the repeat runs, not every such curve was filed as active; the % refers to the signal ratio). A digest of the protocol: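 Beta-lactamase reporter under UAS control in GeneBLAzer FXR HEK 293T cells (5000/well) measured with LiveBLAzer FRET substrate after 2 h at room temperature. Compound exposure lasted 16 h at 37C.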
Bile acid receptor (Homo sapiens), sequence (Q96RI1 whole entry, looked up): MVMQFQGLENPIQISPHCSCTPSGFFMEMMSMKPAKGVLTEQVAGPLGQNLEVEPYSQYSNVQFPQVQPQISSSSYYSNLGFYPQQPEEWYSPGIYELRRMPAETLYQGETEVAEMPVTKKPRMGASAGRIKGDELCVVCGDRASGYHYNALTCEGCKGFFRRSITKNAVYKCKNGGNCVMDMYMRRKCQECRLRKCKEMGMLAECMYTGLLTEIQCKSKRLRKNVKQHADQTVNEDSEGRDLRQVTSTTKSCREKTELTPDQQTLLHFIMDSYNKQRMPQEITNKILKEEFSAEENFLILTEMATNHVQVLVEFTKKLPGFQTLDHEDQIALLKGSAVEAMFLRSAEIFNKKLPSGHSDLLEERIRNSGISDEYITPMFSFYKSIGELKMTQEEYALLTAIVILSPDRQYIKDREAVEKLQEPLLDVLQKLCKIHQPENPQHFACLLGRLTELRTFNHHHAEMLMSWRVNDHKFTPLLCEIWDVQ

Test [20] has the same target. The experiment in a line: qHTS assay to identify small molecule antagonists of the farnesoid-X-receptor (FXR) signaling pathway (AID 743217; active = well fitted inhibition curve with a large enough effect in the signal ratio in the repeat runs, not every such curve was filed as active; the % refers to the signal ratio). A digest of the protocol:
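Beta-lactamase reporter under UAS control in HEK 293T cells; compound exposure 16 h at 37 °C in the presence of chenodeoxycholic acid (50 uM final); signal from B/G FRET substrate after 2 h at room temperature.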

Records with an inconclusive call do not appear. The source made the active and inactive calls. Unless noted, calls come from the whole dose curve; as a rule, active = well fitted curve in the direction sought with a large enough effect in the repeat runs; inconclusive = weak or mixed curves; inactive = no such curve, though single readings can be large; an effect the other way counts as inactive or inconclusive.

Aryl hydrocarbon receptor (Homo sapiens), sequence (P35869 whole entry, looked up): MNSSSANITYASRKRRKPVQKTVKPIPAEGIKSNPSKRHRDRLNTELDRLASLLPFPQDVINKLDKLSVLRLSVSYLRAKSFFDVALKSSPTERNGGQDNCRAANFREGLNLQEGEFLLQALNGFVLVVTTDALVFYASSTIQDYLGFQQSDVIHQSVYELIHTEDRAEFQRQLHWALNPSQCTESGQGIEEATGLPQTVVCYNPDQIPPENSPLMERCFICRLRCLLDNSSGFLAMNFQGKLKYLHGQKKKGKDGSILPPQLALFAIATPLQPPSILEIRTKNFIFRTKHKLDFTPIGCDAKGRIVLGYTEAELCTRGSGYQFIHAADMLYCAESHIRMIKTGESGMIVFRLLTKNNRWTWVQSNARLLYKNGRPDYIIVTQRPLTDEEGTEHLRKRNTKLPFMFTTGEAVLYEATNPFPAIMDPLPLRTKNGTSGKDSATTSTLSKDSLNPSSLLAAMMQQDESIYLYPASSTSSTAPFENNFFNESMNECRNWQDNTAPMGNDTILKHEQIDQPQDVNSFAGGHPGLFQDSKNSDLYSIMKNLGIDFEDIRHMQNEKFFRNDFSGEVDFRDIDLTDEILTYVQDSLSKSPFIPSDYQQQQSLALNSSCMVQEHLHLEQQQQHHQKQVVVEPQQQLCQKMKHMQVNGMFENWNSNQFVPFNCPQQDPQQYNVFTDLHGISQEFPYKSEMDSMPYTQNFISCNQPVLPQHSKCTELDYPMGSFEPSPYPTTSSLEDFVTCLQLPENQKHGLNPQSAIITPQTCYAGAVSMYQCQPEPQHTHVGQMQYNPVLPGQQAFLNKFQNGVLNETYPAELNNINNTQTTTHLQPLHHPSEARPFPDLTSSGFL
Peroxisome proliferator-activated receptor delta (Homo sapiens), sequence (Q03181 whole entry, looked up): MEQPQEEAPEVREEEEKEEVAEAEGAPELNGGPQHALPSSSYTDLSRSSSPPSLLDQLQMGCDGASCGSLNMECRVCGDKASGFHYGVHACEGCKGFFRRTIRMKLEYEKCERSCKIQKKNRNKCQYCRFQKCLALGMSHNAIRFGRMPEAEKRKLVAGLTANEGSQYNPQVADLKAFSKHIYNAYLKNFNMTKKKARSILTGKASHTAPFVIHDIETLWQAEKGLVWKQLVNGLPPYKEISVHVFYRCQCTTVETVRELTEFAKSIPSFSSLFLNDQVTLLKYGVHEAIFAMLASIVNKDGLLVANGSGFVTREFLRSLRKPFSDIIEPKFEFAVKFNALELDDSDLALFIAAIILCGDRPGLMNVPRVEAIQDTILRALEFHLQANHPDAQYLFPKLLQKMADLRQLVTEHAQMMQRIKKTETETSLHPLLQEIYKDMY

`COc1ccc(NC(=O)CC(C)=O)cc1`: the Potency result in test [1], in test [2], in test [3], in test [4], in test [5] and in test [6] was “inactive” each time. For the same compound, the Potency entry in test [7], in test [8], in test [9], in test [10], in [11] and in test [12] was “inactive” each time. Moreover, the Potency entry in test [13], in test [14], in test [15] and in test [16] was “inactive” throughout.
`CC(CO)Oc1ccccc1` (stereo unspecified): the Potency entry in test [17], in [2], in test [3], in test [4], in [5] and in test [18] was “inactive” throughout. Besides, the Potency entry in test [6], in [7], in [8], in [9], in test [10] and in test [12] was “inactive” in each case. Besides, the Potency result in [13], in test [19], in [14], in [15] and in [16] was “inactive” throughout.
For `Cc1ccc(N/N=c2\c(=O)cc/c(=N\Nc3ccc(S(=O)(=O)O)cc3)c2=O)c(C)c1`, the Potency was 27.3 µM (active) in test [1] and 8.63 µM (active) in [17]. Besides, the Potency entry in test [3], in [4], in test [5], in [18], in test [6] and in [7] was “inactive” in each case. Also, the Potency entry in test [8], in test [9], in test [11], in [13], in test [19] and in test [14] was “inactive” throughout.
Take `[Cu+]`: the Potency entry in test [2], in test [5], in test [6], in [9], in test [10] and in test [11] was “inactive” throughout. Also, the Potency entry in [12], in [13] and in test [14] was “inactive” each time.
For `Cc1cccc(C)c1NC(=O)c1ccc(N)cc1`, the Potency result in [4], in test [18], in [6], in test [7], in test [9] and in test [10] was “inactive” each time. Also, the Potency result in [13], in test [14], in test [15] and in test [16] was “inactive” in each case.
Consider `CC(C)(C)c1csc(-c2cc3cc(OCc4ccccc4CC(=O)O)ccc3o2)n1`, for which the Potency result in test [17], in test [19] and in test [14] was “inactive” each time. Moreover, the Potency was 0.776 µM (active) in [3], 4.86 µM (active) in test [18], 24.5 µM (active) in [9] and 30.9 µM (active) in test [11].
For `CC(C)=CCNc1ncnc2c1ncn2[C@@H]1O[C@H](CO)[C@@H](O)[C@H]1O`, the Potency in [6] is 5.96 µM (active). The Potency result in test [8], in test [10], in test [12], in test [19], in test [15] and in [16] was “inactive” in each case.
For the compound `Cc1nc(-c2ccc(Cl)cc2)oc1COC(C)(C)C(=O)O`, the Potency entry in test [2], in [5], in test [18], in test [6], in [8] and in test [11] was “inactive” throughout. In addition, the Potency entry in test [20], in test [13], in [19], in test [14], in test [15] and in test [16] was “inactive” throughout.
Regarding `Cc1ccc(O)c(O)c1`, the Potency in [17] was 29.8 µM (active). For the same compound, the Potency entry in test [5], in [6], in test [7], in test [12], in [13] and in [19] was “inactive” in each case. For the same compound, the Potency result in test [14] and in test [16] was “inactive” in each case.
